From PubChem BioAssay AID1508600 (Functional Genomics Laboratory (NCATS/FGL), 2020) come the findings set out here.

The campaign covered roughly 53,000 sequences. About 3,700 (7%) were called active. This is one part of a sample in which actives are shown more often than they occur. A number with no mark means an inactive call.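 How the source made its calls: active means gene knockdowns whose robust z-score for IL-1 alpha signal is at least 2 or at most -2, so actives lie on both sides; inactive means the rest.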

A short description of the assay: Components of the Cytosolic LPS Sensing Pathway: Gene Identification via Genome-wide siRNA Screen.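 Further: robust z of the log signal after scaling to non-targeting control siRNA wells of the plate.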 To be noted: RAW264.7 macrophages, IL-1a HTRF, actives lie on both sides, screened at 100 nM (by protocol), cells primed 5 h with Pam3CSK4 first. The gist of the method:
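Knockdown: 100 nM siRNA, 48h, RAW264.7. Stimulation: Pam3CSK4 5 h, then LipidA via TransIT-TKO 24 h. Output: supernatant IL-1a HTRF, negative-control-normalized, log robust z-score; viability by CellTiter-Glo.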
As for GGGCUUCACUUCCUUAGGATT against Cog3, the z-score was 0.0276.
The same measure for GCUCAUCGUGUUCGCUAUATT against Tuft1: -0.235.
For the sequence GGGACAGUUAGUCAGUAAGTT against Pus7l, the z-score is 0.196.
As to GGUACUUCCUCAUUUACCUTT against Zdhhc4, the z-score was 0.541.
In the case of GGUAAUGAUCCAUUCACCATT against Ly75, the z-score was -1.47.
With GGGUUUCUUGUUGGUUUUATT against Dock5 the figure was 2.29 (active); with CCUCUCUAGGCCAUGUUCUTT against 1110008P14Rik, 0.381.
In the case of CCACUUCCUUACGAUUGAUTT against Aadacl4fm1, the z-score was -2.09 (active).
Turning to GGAAAAAAGAUGAAUUGCCTT against Cbx8, the z-score was 1.63.
GGGUCUCCGAAACUACUUATT against Tmem144: the z-score is 0.00626.
The same measure for CCAACUCGGCUGUUUUUUATT against F11r: 0.149.
The same measure for CGGCAACUCAACAAGCUUATT against Cbfa2t3: 2.38 (active); for GGAUACAAAUGAAAGCUUATT against Zfp354b: -0.307; for CGAAGCACAUAUCUUUGAUTT against Zfp41: 0.444.
With GGUGAAGGUGAACAAGGACTT against Myh9 the figure was 2.92 (active); with GGAGGUGAAGCUUCGAAUGTT against Slc25a10, 0.052.
As for GCCAUGAAUCCUAUCCGCATT against Ephb3, the z-score was -0.967.
With GGGAUUUUCAGGGAGAUUUTT against Plekho1 the figure was 1.46.
As to GCAGAAGUUAAGAUGCAUATT against Usf1, the z-score was 2.02 (active).
On to GCCAGCGACCUUUAGUACATT against Cmtm1, for which the z-score was 2.08 (active).
As to GGAUGAUGAAUGCAAUUAATT against Eed, the z-score is -0.882.
With GGAGACAGAAAAUCAAGGCTT against Taf7 the figure was -0.506; with GAUGAAGAAGAGCAGGCUCTT against Gm5168, 1.18; with GGUUUAUGGAGCAAGUGAUTT against Actr3, -2.07 (active).
With “GGAGGACAACAGCAAAACATT against Atoh1” the figure was -1.01.
With GCGGGAGAGCUAUGAAACATT against Mrps21, the z-score is -0.0502.
The same measure for GGAAAAAUCAGUUUCGUCUTT against Dgkq: 0.305; for GGCCAGACAAAUGAUGCCATT against Slc25a30: -3.04 (active).
For GCUAACUUAGAUAUCCAGGTT against Abtb2, the z-score is 0.125.
The same measure for GGGAAGUAGCCAUCACACCTT against Ttbk1: 0.768; for CCAUAAAAACCAGAGAAAUTT against Plekhf2: -0.778.
GCCAUGACUAUGUUUUCCGTT against St6galnac1: the z-score was -0.578.
The same measure for CCCGAAUCUCAGCGUAGAATT against Gm5617: -0.853.
With GUUGGCAUAUUUUAUGGCATT against Olfr1033 the figure was 1.28; with GGGCCUCCAUCCUACUAUGTT against Grina, 1.65; with GGAUGUGUUCUAUUCUAUATT against Oprl1, 0.134.
As to GGAAGAAGAAGGAGCUAGATT against Slu7, the z-score is -2.2 (active).
As for GCAACACAUUUGAACCACUTT against Usp15, the z-score is -1.79.
With GCCAGUUUGUGUGCAAAAATT against Lrp1 the figure was -0.551; with GCAUUUCCUUAACACUCCCTT against Msmb, -0.614.
With CCCAGAACACCGUAUACUUTT against Itga3 the figure was 3.95 (active); with GGCGACAGUUGUUUUUGUGTT against Nlrp4b, -0.588; with GCAACACAAACACUGGCUATT against D930020B18Rik, -1.57.
Take GGGACUUGUCCAUCCUUUUTT against Qrfprl: the z-score was -1.71.
With GGAAACUGAAAAACAGAGUTT against Xbp1 the figure was -0.957; with GGAAAAAGCCAAUUAUGUCTT against Fbxl2, -0.954; with GCAGAGACUCCAAAGCUCATT against Chd4, -2 (active).
The same measure for GGUGAUCUAGAAACAACCCTT against Tmco5: 0.243; for GGACCAAGGAAUAUUUCCCTT against Serpinb9b: -0.564.
AGAAGAUACCGAUCAAGCGTT against Nsmce3: the z-score is 0.049.
The same measure for CCGUAAGUCUCGGAUCUCCTT against Plcxd1: 0.373.
The same measure for GCAGGUUCAGGCAGUAAUUTT against Kpna4: 3.78 (active); for GCAUGCAUGCUAUUGUUUUTT against 4931431C16Rik: 0.336; for GGAGAAACUAUGAUCUUUATT against Mmp13: 0.117.
With GGAUGAAGAGCAUAACAGUTT against Sft2d2, the z-score is -0.95.
The same measure for GGCUGUAUGUAUAUAGUCCTT against Snrpb: -2.41 (active); for GCUGCGUCCUAUGAGUUUATT against Drg2: 1.72; for GCAUUAAGCAAUGGCAUCATT against Cbfa2t2: 0.21.
With GGACAAAUUUCUUUUCCUUTT against Atp10a the figure was -0.448; with CGAACGUGAUGAGUUAUGGTT against Vmn1r83, -2.67 (active); with GGUACUGGAUCAAAGAAACTT against Gm11992, -1.75.
With GGAGCAUUUGUUUCCAAGATT against Cd38 the figure was -1.33; with GGACCUGUAUUCACACCUUTT against Wdr61, 0.0931.
As to CGAGCUUGCUAUCGGGAAGTT against Defb7, the z-score is -0.902.
With GGGUAGGCAAAGUUUUCAATT against 1700029M20Rik the figure was 4.63 (active).
With GCUCUUCUCAAGUAUGACGTT against Chrna6 the figure was 0.717.
As for GGGUAUAGAAUGAUUAUGGTT against Ly6g2, the z-score is -2.39 (active).
With GGUAAAGGGUUCUUGGACATT against Eps15l1, the z-score is -0.156.
With GGAAAUUUCAGUCGAACAGTT against Arhgap31, the z-score is 0.333.
Consider CCCAGCUUUUCAACUUGCUTT against Tmc4, for which the z-score was -1.19.
GGGUAUGACAACAAACUUCTT against Gabrg2: the z-score is -0.422.
For CCCUCCUAUUAGCGCAUUUTT against Osbpl2, the z-score is -0.239.
Take GGCUGUGAUCUCCUGGCUUTT against Rnft2: the z-score is -1.46.
As to GCCCGAAUACAGGAAGAUCTT against Hspg2, the z-score is 1.42.
With GCCUCCAGAACUCACUGCATT against Hes3 the figure was -2.04 (active); with CGUAACUGAGUCAAUUAGUTT against Intu, 0.128; with GCAAGGAGUUUAUGUGAGUTT against Olfr170, 0.297.
CGAGAAUAUGUGAGAGCUUTT against Dcaf13: the z-score was -0.793.
With GGUUACAGAAGAAUUAGAATT against Ift57, the z-score is 9.9e-05.
The same measure for GGCCUACCCAAUUCUUAACTT against Ces1g: -0.0881; for GCUCUUCCGAUUAAUGCAGTT against Gabra6: 2.87 (active).
With GCAGUCACCUUCAAAAAAATT against Zfp960 the figure was 1.08; with GGCUUUGAACACCAGUGAATT against Rpp21, -0.453; with GGGUAGCUUUAAAUAAAGGTT against Olfr801, 2.47 (active).
For the sequence GGAGAAUUAAAAUGUGAAGTT against Hsd17b4, the z-score was 0.161.
On to GGAUCACUAACUUUUCCAATT against Trpc3, for which the z-score was 3.46 (active).
The same measure for GGCACUCCCUAAUGAACUCTT against Adck5: 1.42; for GGAAGUACUCUGAAGAUUCTT against Kdm5b: -1.83; for GGAAGACAAUGGUGUGAAATT against Pgm3: -0.74.
GGCCUGAAGACAGACAUGATT against C030016D13Rik: the z-score was -1.2.
The same measure for GCUUCUGAUUAACCUCCAGTT against Olfr1390: -1.49; for GGUGCAACAAUCAUUUGAATT against Casp4: -0.431.
The same measure for GGAUUUUUCCAUAAAAACCTT against B3galnt1: 1.04.
Regarding CCCUUGAUUACACCACAGUTT against Cfc1, the z-score is -2.6 (active).
The same measure for CCAUGUAUGCCUCAACAUATT against Ltf: 0.517.
The same measure for GGCAGAAGUCCAACUUCUUTT against Pirt: -0.363.
The same measure for GGUCUCAGACAAAGAUGAATT against Trmt10c: -0.239; for GUUUUUCUGGGCAAUUUUATT against Olfr739: 2.11 (active); for GGAGAUGCUGUUCUUUCCGTT against Casc3: -1.18.
Regarding CGUAGCUAUUCUGGUUGUCTT against H2-Q6, the z-score was -0.616.
With GGAGGAGAGGAGAAUAGCATT against Atp5k, the z-score was -0.586.
With GGGAUUUAGCACAAGAUACTT against Brinp3 the figure was 0.606; with GGCUCACAUUGUAACUUAGTT against Krtap5-2, 1.41.
The same measure for GCUCCUAUGGCAACAUCGUTT against Olfr303: 2.11 (active); for CCCACAUCAUUGAGAUUCUTT against Olfr1508: -1.25; for GGAACUACAACAGAAACGATT against Cep131: -1.42.
The same measure for GGACUUAAGUACAAAGAUCTT against Sap18: 1.46.
As to GCGCGUCAUAAAAAGCAUATT against Lhx6, the z-score was 1.17.
